The record followed here is publication PMC7862700, “An all-to-all approach to the identification of sequence-specific readers for epigenetic DNA modifications on cytosine”.

What all share (assay): DAPPL (digital affinity profiling via proximity ligation, sequencing); 10 mM Tris-HCl pH 7.5, 50 mM NaCl, 1 mM DTT, 4% glycerol, room temperature, 30 min; GST-TFs on glutathione beads, 16-mer random dsDNA library, 0.1% formaldehyde crosslink after washing; high values mean tight binding
One assay has as its target T1, FEV (Homo sapiens, UniProt Q99581 1-238).
T1 sequence: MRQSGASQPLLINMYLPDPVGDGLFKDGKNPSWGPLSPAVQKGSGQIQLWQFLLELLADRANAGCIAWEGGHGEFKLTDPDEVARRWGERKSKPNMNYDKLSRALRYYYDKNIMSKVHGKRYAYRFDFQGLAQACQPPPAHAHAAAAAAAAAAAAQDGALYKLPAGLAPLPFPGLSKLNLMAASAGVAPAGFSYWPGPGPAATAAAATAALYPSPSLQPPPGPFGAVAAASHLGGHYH
The conditions noted are these: protein: recombinant; tags: N-terminal GST; dsDNA, one strand shown. The method, boiled down: (§1)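 Pools were built from human transcription factors expressed in yeast as GST fusions, captured on glutathione beads and DNA-barcoded, along with a tag-only sample. Incubation with 200 nmole of a 16-mer random double-stranded DNA library lasted 30 min at room temperature in Tris/NaCl/DTT/glycerol buffer, and was followed by washing, 0.1% formaldehyde crosslinking, proximity ligation, PCR amplification and Illumina NextSeq500 sequencing. Binding signal is the quotient of each hexamer's read frequency for a factor and its frequency for the tag-only sample.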

A further assay has as its target ETV5 (Homo sapiens, UniProt P41161 1-510). The conditions noted are these: protein: recombinant; tags: N-terminal GST; dsDNA, one strand shown. The method, boiled down: as §1
In a further assay the target is HSF1 (Homo sapiens, UniProt Q00613 1-529). The conditions noted are these: protein: recombinant; tags: N-terminal GST; chain copies: 3; dsDNA, one strand shown. The method, boiled down: as §1
Chain of HSF1 (Q00613 whole entry): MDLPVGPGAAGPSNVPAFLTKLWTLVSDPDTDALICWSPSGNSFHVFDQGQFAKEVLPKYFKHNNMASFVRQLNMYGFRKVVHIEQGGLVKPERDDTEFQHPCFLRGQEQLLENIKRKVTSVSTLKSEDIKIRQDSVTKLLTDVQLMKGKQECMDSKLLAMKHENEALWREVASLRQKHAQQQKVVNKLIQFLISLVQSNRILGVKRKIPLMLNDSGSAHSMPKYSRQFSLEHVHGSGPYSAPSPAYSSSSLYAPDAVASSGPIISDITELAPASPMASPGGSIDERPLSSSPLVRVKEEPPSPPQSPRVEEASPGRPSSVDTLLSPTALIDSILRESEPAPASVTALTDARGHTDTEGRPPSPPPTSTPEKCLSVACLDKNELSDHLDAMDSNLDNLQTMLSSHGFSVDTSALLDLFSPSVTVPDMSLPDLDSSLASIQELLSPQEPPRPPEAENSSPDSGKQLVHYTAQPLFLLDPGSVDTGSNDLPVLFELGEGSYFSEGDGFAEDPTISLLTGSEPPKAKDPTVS
The target in a further assay is T2, SPIC (Homo sapiens, UniProt Q8N5J4 1-248).
T2 sequence: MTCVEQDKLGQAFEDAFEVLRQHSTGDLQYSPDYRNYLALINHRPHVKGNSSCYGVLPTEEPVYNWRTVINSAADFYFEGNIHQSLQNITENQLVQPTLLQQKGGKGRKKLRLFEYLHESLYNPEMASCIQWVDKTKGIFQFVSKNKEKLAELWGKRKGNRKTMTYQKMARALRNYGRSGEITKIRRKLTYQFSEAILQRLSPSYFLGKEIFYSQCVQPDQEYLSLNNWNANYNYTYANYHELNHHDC
Conditions: protein: recombinant; tags: N-terminal GST; dsDNA, one strand shown. The method, boiled down: as §1

In a further assay the target is ELF4 (Homo sapiens, UniProt Q99607 1-663). Conditions: protein: recombinant; tags: N-terminal GST; dsDNA, one strand shown. In outline:
as §1

For the next assay, the target named is T3, ELK4 (Homo sapiens, UniProt P28324-2 1-405).
T3 sequence: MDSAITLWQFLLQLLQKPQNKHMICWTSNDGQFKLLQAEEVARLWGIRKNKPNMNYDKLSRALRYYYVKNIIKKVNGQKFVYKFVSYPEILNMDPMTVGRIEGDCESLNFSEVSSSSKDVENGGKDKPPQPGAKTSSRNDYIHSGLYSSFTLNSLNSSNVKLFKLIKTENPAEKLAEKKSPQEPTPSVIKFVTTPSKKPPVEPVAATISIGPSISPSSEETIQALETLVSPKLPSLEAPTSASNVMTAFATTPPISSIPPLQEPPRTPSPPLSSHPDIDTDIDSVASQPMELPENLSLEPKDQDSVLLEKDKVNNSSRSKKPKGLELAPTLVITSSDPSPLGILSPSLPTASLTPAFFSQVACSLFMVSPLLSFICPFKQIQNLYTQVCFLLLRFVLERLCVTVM
Conditions: protein: recombinant; tags: N-terminal GST; dsDNA, one strand shown. The method, boiled down:
as §1

For a further assay, the target named is T4, ETV2 (Homo sapiens, UniProt O00321 1-342).
T4 sequence: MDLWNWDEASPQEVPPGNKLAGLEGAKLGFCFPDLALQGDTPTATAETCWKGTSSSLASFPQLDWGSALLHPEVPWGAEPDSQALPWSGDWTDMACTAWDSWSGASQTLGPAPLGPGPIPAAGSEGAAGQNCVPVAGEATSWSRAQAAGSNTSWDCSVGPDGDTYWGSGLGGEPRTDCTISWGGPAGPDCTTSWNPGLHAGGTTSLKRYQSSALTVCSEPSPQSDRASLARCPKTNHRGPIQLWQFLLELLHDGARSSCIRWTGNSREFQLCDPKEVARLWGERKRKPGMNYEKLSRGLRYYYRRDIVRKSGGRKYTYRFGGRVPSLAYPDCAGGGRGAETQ
The conditions noted are these: protein: recombinant; tags: N-terminal GST; dsDNA, one strand shown. The method, boiled down: as §1

The target in a further assay is T5, ELF3 (Homo sapiens, UniProt P78545 1-371).
T5 sequence: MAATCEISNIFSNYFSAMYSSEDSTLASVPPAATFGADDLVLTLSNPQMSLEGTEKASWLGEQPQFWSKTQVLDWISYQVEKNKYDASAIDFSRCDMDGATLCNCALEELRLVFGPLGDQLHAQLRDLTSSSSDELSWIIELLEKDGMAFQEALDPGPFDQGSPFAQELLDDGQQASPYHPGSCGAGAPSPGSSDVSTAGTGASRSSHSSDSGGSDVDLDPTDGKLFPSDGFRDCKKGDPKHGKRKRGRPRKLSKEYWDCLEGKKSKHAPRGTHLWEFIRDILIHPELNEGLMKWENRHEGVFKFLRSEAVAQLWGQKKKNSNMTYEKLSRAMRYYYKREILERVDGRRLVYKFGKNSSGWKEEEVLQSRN
Conditions: protein: recombinant; tags: N-terminal GST; dsDNA, one strand shown. In outline:
as §1

In a further assay the target is CRX (Homo sapiens, UniProt O43186 1-299). Conditions: protein: recombinant; tags: N-terminal GST; dsDNA, one strand shown. The method, boiled down: as §1
Chain of CRX (O43186 whole entry): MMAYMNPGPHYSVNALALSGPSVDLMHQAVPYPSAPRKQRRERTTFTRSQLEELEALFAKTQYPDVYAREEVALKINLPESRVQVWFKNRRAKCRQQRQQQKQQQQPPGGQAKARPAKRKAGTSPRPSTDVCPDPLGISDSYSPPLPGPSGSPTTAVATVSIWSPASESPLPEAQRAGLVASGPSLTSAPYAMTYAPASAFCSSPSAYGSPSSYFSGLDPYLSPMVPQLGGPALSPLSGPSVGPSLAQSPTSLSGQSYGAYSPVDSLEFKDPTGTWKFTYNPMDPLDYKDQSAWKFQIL
The target in a further assay is ETV1 (Homo sapiens, UniProt P50549 1-477). Conditions: protein: recombinant; tags: N-terminal GST; dsDNA, one strand shown. In outline: as §1
Chain of ETV1 (P50549 whole entry): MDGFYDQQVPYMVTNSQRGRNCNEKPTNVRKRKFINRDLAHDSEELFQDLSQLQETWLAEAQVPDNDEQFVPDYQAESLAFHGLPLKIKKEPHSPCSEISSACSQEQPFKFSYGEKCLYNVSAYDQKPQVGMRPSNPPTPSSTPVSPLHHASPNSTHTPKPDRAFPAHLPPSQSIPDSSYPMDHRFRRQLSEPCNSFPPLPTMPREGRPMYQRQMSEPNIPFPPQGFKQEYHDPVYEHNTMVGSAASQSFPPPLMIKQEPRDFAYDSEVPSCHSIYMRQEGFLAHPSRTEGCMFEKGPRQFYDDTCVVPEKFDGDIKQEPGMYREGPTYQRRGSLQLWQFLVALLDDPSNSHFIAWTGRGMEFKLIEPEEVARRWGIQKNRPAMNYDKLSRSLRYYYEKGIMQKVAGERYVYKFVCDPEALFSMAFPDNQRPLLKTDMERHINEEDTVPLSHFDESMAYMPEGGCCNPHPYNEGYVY
The target of the next assay is T6, ERF (Homo sapiens, UniProt P50548 1-548).
T6 sequence: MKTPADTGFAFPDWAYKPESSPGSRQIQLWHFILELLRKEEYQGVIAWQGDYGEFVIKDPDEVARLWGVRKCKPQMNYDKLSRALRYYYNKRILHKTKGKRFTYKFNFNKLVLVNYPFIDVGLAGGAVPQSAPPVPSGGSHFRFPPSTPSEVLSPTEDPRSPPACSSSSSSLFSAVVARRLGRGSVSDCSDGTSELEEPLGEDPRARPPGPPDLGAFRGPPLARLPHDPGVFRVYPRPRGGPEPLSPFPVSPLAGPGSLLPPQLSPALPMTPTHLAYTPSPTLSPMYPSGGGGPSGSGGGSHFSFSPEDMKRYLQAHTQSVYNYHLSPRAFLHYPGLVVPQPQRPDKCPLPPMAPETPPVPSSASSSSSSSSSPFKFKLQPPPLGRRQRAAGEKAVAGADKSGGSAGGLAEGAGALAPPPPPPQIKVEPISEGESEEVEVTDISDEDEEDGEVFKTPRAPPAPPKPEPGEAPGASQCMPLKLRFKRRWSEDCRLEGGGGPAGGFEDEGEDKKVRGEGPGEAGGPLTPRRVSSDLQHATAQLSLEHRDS
Conditions: protein: recombinant; tags: N-terminal GST; dsDNA, one strand shown. In outline:
as §1

The next assay addresses T7, ETV3L (Homo sapiens, UniProt Q6ZN32 1-361).
T7 sequence: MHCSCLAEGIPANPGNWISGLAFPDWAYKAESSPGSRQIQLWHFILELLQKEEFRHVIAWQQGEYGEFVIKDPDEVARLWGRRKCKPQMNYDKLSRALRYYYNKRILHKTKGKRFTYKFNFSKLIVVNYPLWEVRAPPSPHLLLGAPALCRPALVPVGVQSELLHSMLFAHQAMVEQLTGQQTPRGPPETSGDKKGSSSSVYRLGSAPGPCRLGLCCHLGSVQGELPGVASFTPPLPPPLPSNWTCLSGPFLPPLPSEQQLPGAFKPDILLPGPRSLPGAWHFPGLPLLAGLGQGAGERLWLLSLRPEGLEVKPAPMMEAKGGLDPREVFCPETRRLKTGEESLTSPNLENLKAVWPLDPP
Conditions: protein: recombinant; tags: N-terminal GST; dsDNA, one strand shown. In outline:
as §1

Another assay deals with T8, ETS2 (Homo sapiens, UniProt P15036 1-469).
T8 sequence: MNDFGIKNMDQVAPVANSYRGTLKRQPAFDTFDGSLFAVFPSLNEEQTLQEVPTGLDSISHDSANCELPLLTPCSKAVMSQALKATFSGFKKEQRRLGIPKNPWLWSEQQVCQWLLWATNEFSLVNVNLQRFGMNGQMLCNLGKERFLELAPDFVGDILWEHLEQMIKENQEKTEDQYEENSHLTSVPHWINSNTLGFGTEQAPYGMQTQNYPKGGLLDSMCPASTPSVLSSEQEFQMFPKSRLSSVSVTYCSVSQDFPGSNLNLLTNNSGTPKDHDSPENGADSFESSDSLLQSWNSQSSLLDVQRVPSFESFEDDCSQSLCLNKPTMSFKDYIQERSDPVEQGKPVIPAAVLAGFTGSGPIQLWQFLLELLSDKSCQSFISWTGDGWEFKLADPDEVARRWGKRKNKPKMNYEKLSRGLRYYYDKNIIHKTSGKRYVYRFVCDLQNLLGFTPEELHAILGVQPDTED
The conditions noted are these: protein: recombinant; tags: N-terminal GST; dsDNA, one strand shown. The method, boiled down: as §1

The next assay has as its target T9, SPDEF (Homo sapiens, UniProt O95238 1-335).
T9 sequence: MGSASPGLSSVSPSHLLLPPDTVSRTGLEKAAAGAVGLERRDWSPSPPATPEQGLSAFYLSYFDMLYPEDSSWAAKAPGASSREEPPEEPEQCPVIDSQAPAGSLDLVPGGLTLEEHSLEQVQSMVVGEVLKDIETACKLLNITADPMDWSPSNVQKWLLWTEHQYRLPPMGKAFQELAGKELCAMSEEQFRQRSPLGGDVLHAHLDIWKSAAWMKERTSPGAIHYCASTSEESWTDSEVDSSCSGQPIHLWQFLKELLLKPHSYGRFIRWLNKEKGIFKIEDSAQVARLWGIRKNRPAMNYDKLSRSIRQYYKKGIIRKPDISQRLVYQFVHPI
Conditions: protein: recombinant; tags: N-terminal GST; dsDNA, one strand shown. The method, boiled down: as §1

Another assay deals with T10, ETV7 (Homo sapiens, UniProt Q9Y603 1-341).
T10 sequence: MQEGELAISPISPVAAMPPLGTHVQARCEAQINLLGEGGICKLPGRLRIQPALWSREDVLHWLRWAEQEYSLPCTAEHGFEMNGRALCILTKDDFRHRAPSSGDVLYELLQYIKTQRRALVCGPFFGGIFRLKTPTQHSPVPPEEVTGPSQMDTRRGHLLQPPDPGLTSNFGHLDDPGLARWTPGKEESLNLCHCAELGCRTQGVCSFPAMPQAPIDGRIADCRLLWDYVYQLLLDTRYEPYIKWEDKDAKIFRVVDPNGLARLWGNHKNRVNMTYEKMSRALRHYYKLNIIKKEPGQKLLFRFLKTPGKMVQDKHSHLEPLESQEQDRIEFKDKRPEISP
Conditions: protein: recombinant; tags: N-terminal GST; dsDNA, one strand shown. The method, boiled down:
as §1

The target in a further assay is T11, ELF5 (Homo sapiens, UniProt Q9UKW6-2 1-255).
T11 sequence: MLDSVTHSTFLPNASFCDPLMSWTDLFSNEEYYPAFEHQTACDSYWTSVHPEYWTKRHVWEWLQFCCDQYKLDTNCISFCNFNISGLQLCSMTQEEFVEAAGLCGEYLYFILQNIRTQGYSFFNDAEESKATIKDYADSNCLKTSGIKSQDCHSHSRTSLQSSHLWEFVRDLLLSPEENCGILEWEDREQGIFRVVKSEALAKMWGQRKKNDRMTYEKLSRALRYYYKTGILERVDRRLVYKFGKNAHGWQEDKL
Conditions: protein: recombinant; tags: N-terminal GST; dsDNA, one strand shown. In outline: as §1

In a further assay the target is T12, ETV3 (Homo sapiens, UniProt P41162-2 1-143).
T12 sequence: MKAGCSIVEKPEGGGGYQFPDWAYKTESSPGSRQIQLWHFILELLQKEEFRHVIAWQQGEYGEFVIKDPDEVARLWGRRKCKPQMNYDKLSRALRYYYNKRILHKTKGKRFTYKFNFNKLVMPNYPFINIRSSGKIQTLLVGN
Conditions: protein: recombinant; tags: N-terminal GST; dsDNA, one strand shown. The method, boiled down: as §1

The next assay deals with ETV6 (Homo sapiens, UniProt P41212 1-452). Conditions: protein: recombinant; tags: N-terminal GST; dsDNA, one strand shown. In outline:
as §1

Chain of ETV6 (P41212 whole entry): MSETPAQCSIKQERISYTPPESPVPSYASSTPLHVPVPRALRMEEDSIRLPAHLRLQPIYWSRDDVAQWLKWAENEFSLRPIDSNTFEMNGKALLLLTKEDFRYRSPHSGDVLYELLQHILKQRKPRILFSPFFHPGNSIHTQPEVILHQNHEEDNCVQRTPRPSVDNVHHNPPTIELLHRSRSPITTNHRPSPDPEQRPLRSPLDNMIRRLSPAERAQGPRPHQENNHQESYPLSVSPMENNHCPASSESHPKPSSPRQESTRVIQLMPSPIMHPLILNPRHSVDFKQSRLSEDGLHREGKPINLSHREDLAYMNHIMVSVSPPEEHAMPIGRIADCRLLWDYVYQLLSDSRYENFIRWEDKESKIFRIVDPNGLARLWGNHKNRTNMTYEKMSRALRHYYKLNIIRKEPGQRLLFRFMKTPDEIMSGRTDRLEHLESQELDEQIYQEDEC
Chain of ELF4 (Q99607 whole entry): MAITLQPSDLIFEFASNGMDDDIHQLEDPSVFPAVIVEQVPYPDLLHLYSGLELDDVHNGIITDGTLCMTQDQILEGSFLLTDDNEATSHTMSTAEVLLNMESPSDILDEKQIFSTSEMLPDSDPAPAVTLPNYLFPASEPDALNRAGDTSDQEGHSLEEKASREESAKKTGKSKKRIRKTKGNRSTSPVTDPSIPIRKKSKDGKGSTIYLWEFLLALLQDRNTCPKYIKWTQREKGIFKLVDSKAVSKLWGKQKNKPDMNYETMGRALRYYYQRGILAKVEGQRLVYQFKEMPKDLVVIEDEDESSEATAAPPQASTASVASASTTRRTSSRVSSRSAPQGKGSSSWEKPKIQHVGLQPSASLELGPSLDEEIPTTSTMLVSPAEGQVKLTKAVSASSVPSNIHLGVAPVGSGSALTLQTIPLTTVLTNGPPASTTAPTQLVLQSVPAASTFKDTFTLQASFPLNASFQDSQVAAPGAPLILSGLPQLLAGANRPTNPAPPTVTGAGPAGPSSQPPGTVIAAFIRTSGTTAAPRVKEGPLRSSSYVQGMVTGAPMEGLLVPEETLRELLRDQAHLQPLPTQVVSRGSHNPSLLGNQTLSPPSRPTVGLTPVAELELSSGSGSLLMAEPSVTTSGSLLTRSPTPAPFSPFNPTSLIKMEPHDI
Chain of ETV5 (P41161 whole entry): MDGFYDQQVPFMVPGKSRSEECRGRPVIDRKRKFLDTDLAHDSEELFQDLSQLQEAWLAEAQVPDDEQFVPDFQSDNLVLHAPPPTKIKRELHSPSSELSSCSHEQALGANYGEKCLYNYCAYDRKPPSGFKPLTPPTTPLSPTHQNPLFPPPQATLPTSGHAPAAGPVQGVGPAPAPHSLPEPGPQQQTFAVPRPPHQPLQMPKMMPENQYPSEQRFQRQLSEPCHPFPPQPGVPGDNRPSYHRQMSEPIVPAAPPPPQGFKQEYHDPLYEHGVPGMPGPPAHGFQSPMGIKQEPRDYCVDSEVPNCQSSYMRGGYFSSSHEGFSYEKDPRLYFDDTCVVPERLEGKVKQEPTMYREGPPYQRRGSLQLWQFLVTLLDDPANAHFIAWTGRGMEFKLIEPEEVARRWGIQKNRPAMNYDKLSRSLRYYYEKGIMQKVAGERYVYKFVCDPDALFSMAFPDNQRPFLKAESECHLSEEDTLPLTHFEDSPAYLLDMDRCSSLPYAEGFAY

In the case of GCCTTC, the binding signal was 1.57 fold enrichment (6-mer frequency, TF over GST control) in the assay with FEV; 1.56 fold enrichment (6-mer frequency, TF over GST control) with ETV5; 1.49 fold enrichment (6-mer frequency, TF over GST control) in the assay with HSF1; 1.71 fold enrichment (6-mer frequency, TF over GST control) with SPIC; 1.6 fold enrichment (6-mer frequency, TF over GST control) in the assay with ELF4; 1.64 fold enrichment (6-mer frequency, TF over GST control) in the assay with ELK4. The binding signal with ETV2 is 1.63 fold enrichment (6-mer frequency, TF over GST control); with ELF3 it was 1.41 fold enrichment (6-mer frequency, TF over GST control); in the assay with CRX, 1.2 fold enrichment (6-mer frequency, TF over GST control); with ETV1, 1.66 fold enrichment (6-mer frequency, TF over GST control); with ERF, 1.47 fold enrichment (6-mer frequency, TF over GST control); with ETV3L, 1.45 fold enrichment (6-mer frequency, TF over GST control). Moreover, the binding signal is 1.44 fold enrichment (6-mer frequency, TF over GST control) in the assay with ETS2; 1.47 fold enrichment (6-mer frequency, TF over GST control) in the assay with SPDEF; 1.47 fold enrichment (6-mer frequency, TF over GST control) with ETV7; 1.67 fold enrichment (6-mer frequency, TF over GST control) in the assay with ELF5; 1.63 fold enrichment (6-mer frequency, TF over GST control) with ETV3; 1.47 fold enrichment (6-mer frequency, TF over GST control) in the assay with ETV6.
